Screens as filed in PubChem.
HPGD block: blocks human HPGD enzyme activity; P15428; purified HPGD, NADH fluorescence kinetic, PGE2 substrate; Potency, µM, most hits filed as inhibitors; 4.3% of 150,000 active; AID 894; active = well fitted inhibition curve with a large enough effect, not every such curve was filed as active; inconclusive = small, poorly fitted or top-dose-only effect, or another doubt; inactive = no such curve, though single readings can be large or run the other way
Target sequence (P15428 whole entry, looked up): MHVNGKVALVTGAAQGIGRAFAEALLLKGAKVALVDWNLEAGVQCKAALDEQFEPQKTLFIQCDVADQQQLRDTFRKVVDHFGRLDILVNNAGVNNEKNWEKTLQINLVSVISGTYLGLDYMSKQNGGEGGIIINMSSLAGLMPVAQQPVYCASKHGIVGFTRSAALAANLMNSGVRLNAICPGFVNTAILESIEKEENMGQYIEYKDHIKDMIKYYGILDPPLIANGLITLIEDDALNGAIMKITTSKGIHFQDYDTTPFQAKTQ
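NADH formation kinetics: reaction with 30 uM PGE2 and 1 mM NAD+ (final), 20 nM enzyme, Tris-HCl pH 8 with Tween 20, after 15 min compound preincubation at room temperature. Fluorescence change, last versus first of five reads.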
IMPase cell inh: cell-permeable inhibitors of inositol monophosphatase (IMPase). P97697. CHO-M1 cells, IP1 accumulation, HTRF TR-FRET ratio. 120,000 tested, under 10 active. inhibition (IP1 accumulation), % at 46.1 µM. AID 901; active = well fitted curve in the direction sought with a large enough effect in the signal ratio, not every such curve was filed as active; inconclusive = small, poorly fitted or top-dose-only effect, or a change in a side signal; inactive = no such curve, though single readings can be large or run the other way; the % refers to the signal ratio;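 note: cells stimulated with carbachol in lithium chloride buffer; higher means more IMPase inhibition seen as more IP1 and lower FRET ratio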
Target sequence (P97697 whole entry, looked up): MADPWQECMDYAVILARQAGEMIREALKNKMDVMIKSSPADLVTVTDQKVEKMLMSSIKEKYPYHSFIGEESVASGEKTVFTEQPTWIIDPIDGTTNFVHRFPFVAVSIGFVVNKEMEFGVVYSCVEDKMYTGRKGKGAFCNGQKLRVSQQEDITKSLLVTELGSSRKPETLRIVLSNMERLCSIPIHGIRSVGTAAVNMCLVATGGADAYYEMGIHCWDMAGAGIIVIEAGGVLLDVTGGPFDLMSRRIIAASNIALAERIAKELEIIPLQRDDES
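Measured: the HTRF emission ratio (665/620 nm) plus the 620 nm donor channel, each fitted to the Hill equation to give AC50. Cells were CHO-M1 given compounds up to 46 uM and a 30 min carbachol stimulation at 37C.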
IMPase Li inh: cell-permeable IMPase inhibitors with lithium potentiation; CHO-M1 cells, IP1 TR-FRET (IP-One), carbachol + lithium; Potency, µM (series often up to 59.4 µM), most hits filed as inhibitors; 0.35% of 210,000 active; AID 1457;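 note: IP1 builds up when IMPase is blocked and the TR-FRET signal falls; nearly all actives have a fitted effect of over 50% in size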
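IP1 accumulation measured by competitive TR-FRET in lysed CHO-M1 cells after 30 min compound exposure at 37C, with a small lithium addition to potentiate weak responses. Hill-equation AC50 from ratio and donor-channel data.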
15-hLO-2 inh: inhibitors of human 15-lipoxygenase 2 (ALOX15B). O15296. purified 15hLO-2, xylenol orange hydroperoxide absorbance. Potency, µM (titrated, usually from 57.1 µM), most hits filed as inhibitors. 0.56% of 110,000 active; note: nearly all actives have a fitted effect of over 60% in size
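Screening format was qHTS against 50 nM purified 15hLO-2 in Hepes pH 7.5 with detergent. Activity follows hydroperoxide formation from 45 uM arachidonic acid, measured as 573:405 nm absorbance ratio of the ferric-xylenol orange complex.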
ALOX12 inhib: inhibitors of human 12-lipoxygenase (ALOX12); purified 12-hLO, xylenol orange hydroperoxide absorbance; 0.12% of 150,000 active; Potency, µM (series often up to 57.1 µM), hits mostly inhibitors; P18054; note: nearly all actives have a fitted effect of over 55% in size
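Xylenol orange chromogenic assay: hydroperoxide from 12hLO oxidises Fe(II), giving red-shifted Fe(III)-XO absorbance. Conditions: 150 nM enzyme, 40 uM arachidonic acid, 25 mM Hepes pH 7.0, 0.01% Triton X-100, 30 min, room temperature.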
PNC inhibitor: inhibitors of perinucleolar compartment assembly; activity change (PNC), negative = inhibition, % at 10 µM; 3.1% of 140,000 active; PC3M PTB-GFP, PNC prevalence imaging, 16 h; stronger effect = lower value;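 active = readout at or below -70, meaning at least 70% loss of cells showing the perinucleolar compartment, a nuclear body marking cancer cells; inconclusive = readout between -30 and a set limit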
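PC3M cells stably expressing PTB-GFP, 750–1000 cells/well, treated 16 h at 37 °C with compound (23 nl of library stock), in duplicate. After paraformaldehyde fixation and Hoechst stain, imaged at 20x; PNC prevalence scored by image analysis.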
A number is an active result; i = inactive; ? = inconclusive; nt = no result shown; [ ] = dose if it differs, or a comment. In the library only some 5.3% were active in any assay of this set; here they are far more common. Unless noted, calls come from the whole dose curve; as a rule, active = well fitted curve in the direction sought with a large enough effect; inconclusive = small, poorly fitted or top-dose-only effect, or another doubt; inactive = no such curve, though single readings can be large; an effect the other way counts as inactive or inconclusive.

SMILES | HPGD block | IMPase cell inh | IMPase Li inh | 15-hLO-2 inh | ALOX12 inhib | PNC inhibitor
Cc1cccc(NC(=S)N(CCN2CCOCC2)Cc2cc3cc4c(cc3[nH]c2=O)OCCO4)c1 | nt | nt | i | nt | nt | nt
O=C1C2C3C=CC(C4CC34)C2C(=O)N1c1ccc2c(c1)OCO2 (stereo not drawn) | nt | nt | i | nt | nt | nt
NCc1ccccc1COc1ccccc1 | i | nt | i | nt | i | ?
c1cncc(-c2nnc(-c3cccnc3)nn2)c1 | 8.91µM | i | i | i | i | ?
CC(=O)NCCNc1ccc([N+](=O)[O-])cn1 | i | nt | i | nt | i | i
Cc1nc(NCCO)c2nnn(Cc3ccccc3F)c2n1 | i | i | i | i | i | -92.6
Oc1c(C(c2cccs2)N2CCN(c3ccccc3)CC2)ccc2cccnc12 (stereo not drawn) | 1.8µM | i | i | i | ? | ?
Cc1ccc(C(=O)C2=C(O)C(=O)N(Cc3ccccc3)C2c2cccnc2)o1 (stereo not drawn) | i | ? | 10µM | i | i | ?
N#Cc1cccc(Cn2nnc(-c3ccccc3)n2)c1 | i | i | i | i | i | i
COc1cc(CN2CCC(C(=O)N3CCCC(C)C3)CC2)cc(OC)c1O (stereo not drawn) | i | i | i | i | i | i
Cc1ccc([N+](=O)[O-])cc1NC(=S)NC(=O)CC(C)(C)C | 16µM | i | i | i | i | i
O=S1(=O)N=C(N(Cc2cccs2)c2ccc(O)cc2)c2ccccc21 | nt | nt | i | nt | nt | nt
O=C(CSc1nnc2sc3ccccc3n12)c1ccco1 | 22.4µM | i | i | i | i | i
Fc1ccccc1CSc1nnc(-c2cnccn2)n1Cc1ccco1 | i | i | i | nt | i | -100.0
O=C(/C=C/c1cccc([N+](=O)[O-])c1)NCC1CCCO1 (stereo not drawn) | 6.31µM | i[1.84 µM] | i | i[11.4 µM] | i | i
N#Cc1cc2c(nc1SCc1cccnc1)CCCC2 | 12.6µM | i | ? | ? | ? | ?
O=C(c1ccccc1)C(Sc1ncn[nH]1)c1ccccc1 (stereo not drawn) | 39.8µM | i | i | nt | i | i
Cc1nn(-c2ccc(C(=O)O)cc2)c(C)c1Oc1ccccc1O | 14.1µM | i | i | i | i | i
CCCCC/C=C\C/C=C\C/C=C\C/C=C\CCCC(=O)C(F)(F)F | i | nt | i | ? | i[0.00818 µM] | nt
CCc1ccc(OCC(=O)Nc2c(C(=O)c3ccc(Br)cc3)oc3ccccc23)cc1 | nt | i | nt | nt | nt | nt
CCCCOc1ccccc1NC(=O)Cn1c(-c2nonc2N)nc2ccccc21 | i | i | i | i[2.29 µM] | i | -94.7
COc1cc(NC(=S)NCc2ccc(S(N)(=O)=O)cc2)c(OC)cc1Cl | i | i | i | nt | i | ?
O=C(C(Cc1ccccc1)n1cccc1)N1CCN(Cc2ccccc2)CC1 (stereo not drawn) | i | i | i | i | i | i
c1ccc2c(c1)OCC(c1nnc3sc(-c4cnccn4)nn13)O2 (stereo not drawn) | 25µM | i | i | i | i | i
Cn1c(=S)c2[nH]c(SCCN3C(=O)c4ccccc4C3=O)nc2n(C)c1=O | i | nt | i | i[11.4 µM] | i[11.4 µM] | nt
SMILES | HPGD block | IMPase cell inh | IMPase Li inh | 15-hLO-2 inh | ALOX12 inhib | PNC inhibitor
CC(C)Cc1cc(C(=O)Nc2sc3c(c2C#N)CCCC3)no1 | 28.2µM | i | i | nt | i | i
COc1cc(-c2nc3c(c(C)nn3-c3ccccc3)c3cc(OC)c(OC)cc23)ccc1O | ? | i | i | i | i | -109
COc1ccc(/C(C#N)=C/c2c(-c3ccc(Cl)cc3)nc3c(C)cccn23)cc1 | i | i | i | i | i | i
CN(C)C(=O)CSc1nnc2sc3ccccc3n12 | i | i | i | i | i | i
Cc1ccccc1OCc1nnc(SCC(=O)Nc2ccc3nc(SCC(=O)Nc4ccccc4)sc3c2)n1C | i | nt | ? | nt | i | ?
CC1CCc2sc(C(=O)N/N=C/c3ccc([N+](=O)[O-])cc3)cc2C1 (stereo not drawn) | i | i | i | nt | i | ?
O=C(C(Cc1ccccc1)n1cccc1)N1CCN(c2cccc(Cl)c2)CC1 (stereo not drawn) | i | i | i | i | i | i
COC(=O)c1c(NC(=O)COc2cc(C)c(Cl)c(C)c2)sc2c1CCCC2 | nt | i | nt | nt | nt | nt
CC(C)(C)OC(=O)NCCc1nnc(SCC(=O)Nc2cccc(Cl)c2)o1 | i | i | i | i | i | i
O=C(Cn1c(SCC(=O)N2CCCc3ccccc32)nc2ccccc21)N1CCCC1 | i | i | i | nt | i | -100
CC1=C(/C=C/C(C)=C/C=C/C(C)=C\CO)C(C)(C)CCC1 | nt | nt | i | nt | nt | nt
COc1ccc(C(=O)NCCSc2ccc(C)cc2)cc1 | i | nt | i | nt | i | i
CCC1=NNc2cccc3c(OC)ccc1c23 | 14.1µM | i | i | 5.01µM | i | i
CCOC(=O)C1CCN(c2c(NCc3ccc(C(=O)NCCC(C)C)cc3)c(=O)c2=O)CC1 | 3.55µM | i | i | i | i | i
CCc1ccc(/C=N\NC(=O)c2ccc(Br)o2)s1 | i | nt | i | nt | i | i
CN(Cc1ccon1)Cc1cn(Cc2ccccc2)nc1-c1ccc2c(c1)OCO2 | nt | nt | i | nt | nt | nt
CC(C)(C)C1CCc2c(sc(NC(=O)CCC(=O)O)c2C(=O)Nc2ccccc2C(F)(F)F)C1 (stereo not drawn) | nt | i | nt | nt | nt | nt
c1ccc2c(c1)OCC(c1nnc3sc(-c4ccc5c(c4)OCO5)nn13)O2 (stereo not drawn) | ? | i | i | i | i | i
COc1ccc(N2CCN(C(c3cccs3)C(C)NS(C)(=O)=O)CC2)cc1 (stereo not drawn) | nt | nt | i | nt | nt | nt
COc1ccc(-c2nc(C)sc2CC(=O)O)cc1 | i | i | i | nt | i | -100.0
CC(CCc1ccccc1)NC(=O)N1CCOCC1 (stereo not drawn) | i | nt | i | nt | i | i
O=c1c(O)c(-c2cccc(O)c2)oc2ccccc12 | 28.2µM | i | i | i | i | nt
CCC(C)NC(=O)CCSCCC(=O)NC(C)CC (stereo not drawn) | i | nt | i | nt | i | -103.8
O=C(CSc1nc2c(c(=O)n1-c1ccc(Cl)cc1)SCC2)Nc1ccc2c(c1)OCCO2 | i | i | i | i | i | ?
O=C(COc1ccccc1Cl)Nc1ccc(Cl)cn1 | i | i | i | i | i | i
SMILES | HPGD block | IMPase cell inh | IMPase Li inh | 15-hLO-2 inh | ALOX12 inhib | PNC inhibitor
CCC(Sc1ncnc2sc3c(c12)CCCC3)C(=O)OC(C)C (stereo not drawn) | nt | i | nt | nt | nt | nt
C=C(C)[C@@H]1CCC2(C(=O)O)CC[C@]3(C)[C@H](CC[C@@H]4[C@@]5(C)CCC(=O)C(C)(C)[C@@H]5CC[C@]43C)[C@@H]12 (stereo partly drawn) | i | nt | i | nt | i | -95
CCOC(=O)c1c(-c2ccccc2)nc2ccccn12 | i | i | i | nt | i | i
CC1CCCCN1S(=O)(=O)c1ccc(C(=O)Nc2sccc2C(N)=O)cc1 (stereo not drawn) | 28.2µM | i | i | i | i | ?
O=C(c1ccc2snnc2c1)N1CCSCC1 | 14.1µM | i | i | i | i | i
c1csc(CNc2nc(-c3ccc4c(c3)OCO4)nc3ccccc23)c1 | nt | nt | i | i | nt | nt
